# From PMC7862700, “An all-to-all approach to the identification of sequence-specific readers for epigenetic DNA modifications on cytosine”
# Assays:
# Assay in all cases: DAPPL (digital affinity profiling via proximity ligation, sequencing); 10 mM Tris-HCl pH 7.5, 50 mM NaCl, 1 mM DTT, 4% glycerol, room temperature, 30 min; GST-TFs on glutathione beads, 16-mer random dsDNA library, 0.1% formaldehyde crosslink after washing; high values mean tight binding
# Settings in all cases: protein: recombinant; tags: N-terminal GST; dsDNA, one strand shown
# FLI1 = target: T1, FLI1 (Homo sapiens, UniProt Q01543 1-452)
# T1 sequence: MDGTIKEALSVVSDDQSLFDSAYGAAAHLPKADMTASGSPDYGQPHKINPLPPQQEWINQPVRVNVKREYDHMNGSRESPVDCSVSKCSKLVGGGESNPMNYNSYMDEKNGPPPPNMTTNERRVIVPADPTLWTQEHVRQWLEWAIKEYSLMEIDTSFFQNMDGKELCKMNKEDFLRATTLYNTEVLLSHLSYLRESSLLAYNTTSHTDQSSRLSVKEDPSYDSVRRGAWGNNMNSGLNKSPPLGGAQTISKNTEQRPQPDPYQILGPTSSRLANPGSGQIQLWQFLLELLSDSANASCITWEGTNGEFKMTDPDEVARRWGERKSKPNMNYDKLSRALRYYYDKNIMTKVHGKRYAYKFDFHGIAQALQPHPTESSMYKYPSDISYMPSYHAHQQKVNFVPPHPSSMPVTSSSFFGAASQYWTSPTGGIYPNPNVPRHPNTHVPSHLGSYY
# Summary of the method: (§1)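 GST fusions of human transcription factors were expressed in yeast and captured with glutathione beads. Once given DNA barcodes and pooled alongside a tag-only sample, they were incubated for 30 min at room temperature with 200 nmole of a random double-stranded 16-mer DNA library in Tris/NaCl/DTT/glycerol buffer, then washed, crosslinked (0.1% formaldehyde), proximity-ligated, PCR-amplified and sequenced on an Illumina NextSeq500. The binding signal of each hexamer is its read frequency for a factor divided by its frequency for the tag-only sample.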
# ELK1 = target: T2, ELK1 (Homo sapiens, UniProt P19419 1-428)
# T2 sequence: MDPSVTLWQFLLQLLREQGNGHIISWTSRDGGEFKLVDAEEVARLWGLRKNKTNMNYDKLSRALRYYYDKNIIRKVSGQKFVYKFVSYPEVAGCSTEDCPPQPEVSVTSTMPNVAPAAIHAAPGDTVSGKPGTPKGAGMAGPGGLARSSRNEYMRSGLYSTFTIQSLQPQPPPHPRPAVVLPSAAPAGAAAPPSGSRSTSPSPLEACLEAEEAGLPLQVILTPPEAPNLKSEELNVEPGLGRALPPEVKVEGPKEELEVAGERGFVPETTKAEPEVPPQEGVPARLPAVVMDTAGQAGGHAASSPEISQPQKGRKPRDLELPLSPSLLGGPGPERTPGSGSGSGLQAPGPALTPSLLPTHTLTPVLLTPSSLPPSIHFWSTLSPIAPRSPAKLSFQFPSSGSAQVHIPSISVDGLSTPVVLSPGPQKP
# Summary of the method: as §1
# GABPA = target: T3, GABPA (Homo sapiens, UniProt Q06546 1-454)
# T3 sequence: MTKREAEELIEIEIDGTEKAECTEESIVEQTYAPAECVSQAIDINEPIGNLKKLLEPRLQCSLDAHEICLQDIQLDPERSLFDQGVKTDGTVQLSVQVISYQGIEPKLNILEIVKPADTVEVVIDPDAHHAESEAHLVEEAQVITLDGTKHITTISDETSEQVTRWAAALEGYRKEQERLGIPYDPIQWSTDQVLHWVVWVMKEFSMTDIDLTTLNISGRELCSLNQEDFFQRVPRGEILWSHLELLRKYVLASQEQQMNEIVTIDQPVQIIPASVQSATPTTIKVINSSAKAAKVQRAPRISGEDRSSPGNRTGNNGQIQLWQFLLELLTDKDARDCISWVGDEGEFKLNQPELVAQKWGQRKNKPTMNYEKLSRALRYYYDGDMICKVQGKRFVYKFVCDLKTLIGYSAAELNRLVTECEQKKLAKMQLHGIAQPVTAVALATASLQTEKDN
# Summary of the method: as §1
# ERG = target: T4, ERG (Homo sapiens, UniProt P11308 1-479)
# T4 sequence: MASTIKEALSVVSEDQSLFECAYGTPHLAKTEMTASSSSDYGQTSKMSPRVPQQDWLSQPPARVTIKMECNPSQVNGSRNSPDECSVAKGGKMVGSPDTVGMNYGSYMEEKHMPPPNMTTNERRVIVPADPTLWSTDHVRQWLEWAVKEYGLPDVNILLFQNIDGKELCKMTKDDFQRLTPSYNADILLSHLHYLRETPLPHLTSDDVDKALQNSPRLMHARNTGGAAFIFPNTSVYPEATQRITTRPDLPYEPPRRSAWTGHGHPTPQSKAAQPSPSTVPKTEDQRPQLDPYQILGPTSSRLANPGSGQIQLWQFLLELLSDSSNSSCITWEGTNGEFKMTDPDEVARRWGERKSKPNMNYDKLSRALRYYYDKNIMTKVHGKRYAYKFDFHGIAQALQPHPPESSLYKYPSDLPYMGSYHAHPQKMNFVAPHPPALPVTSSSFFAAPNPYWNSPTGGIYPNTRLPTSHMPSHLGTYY
# Summary of the method: as §1
# ELF1 = ELF1 (Homo sapiens, UniProt P32519 1-619)
# ELF1, sequence (P32519 whole entry): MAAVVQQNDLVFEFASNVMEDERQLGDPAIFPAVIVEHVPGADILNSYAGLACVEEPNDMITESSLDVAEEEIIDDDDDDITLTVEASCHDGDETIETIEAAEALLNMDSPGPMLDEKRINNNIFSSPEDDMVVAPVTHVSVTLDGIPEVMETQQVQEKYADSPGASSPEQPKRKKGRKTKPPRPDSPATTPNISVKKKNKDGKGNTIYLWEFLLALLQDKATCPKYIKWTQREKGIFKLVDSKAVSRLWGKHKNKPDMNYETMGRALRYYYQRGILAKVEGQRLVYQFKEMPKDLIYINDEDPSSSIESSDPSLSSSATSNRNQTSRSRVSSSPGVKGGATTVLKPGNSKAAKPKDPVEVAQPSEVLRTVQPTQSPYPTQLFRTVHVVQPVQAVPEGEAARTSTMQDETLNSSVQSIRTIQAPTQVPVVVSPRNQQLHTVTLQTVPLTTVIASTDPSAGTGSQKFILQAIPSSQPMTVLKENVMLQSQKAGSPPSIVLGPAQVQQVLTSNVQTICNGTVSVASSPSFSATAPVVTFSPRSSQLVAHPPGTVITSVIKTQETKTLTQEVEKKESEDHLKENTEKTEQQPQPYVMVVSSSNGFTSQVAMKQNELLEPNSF
# Summary of the method: as §1
# EHF = target: T5, EHF (Homo sapiens, UniProt Q9NZC4 1-300)
# T5 sequence: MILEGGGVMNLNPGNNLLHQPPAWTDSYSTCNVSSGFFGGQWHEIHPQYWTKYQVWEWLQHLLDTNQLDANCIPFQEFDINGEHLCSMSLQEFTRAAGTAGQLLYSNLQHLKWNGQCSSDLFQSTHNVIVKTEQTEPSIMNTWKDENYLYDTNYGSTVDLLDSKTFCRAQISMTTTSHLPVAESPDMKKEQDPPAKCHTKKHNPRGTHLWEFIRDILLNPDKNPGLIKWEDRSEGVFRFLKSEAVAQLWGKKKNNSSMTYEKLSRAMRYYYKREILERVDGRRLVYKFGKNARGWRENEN
# Summary of the method: as §1
# SPI1 = SPI1 (Homo sapiens, UniProt P17947 1-270)
# Summary of the method: as §1
# SPIB = SPIB (Homo sapiens, UniProt Q01892 1-262)
# SPIB, sequence (Q01892 whole entry): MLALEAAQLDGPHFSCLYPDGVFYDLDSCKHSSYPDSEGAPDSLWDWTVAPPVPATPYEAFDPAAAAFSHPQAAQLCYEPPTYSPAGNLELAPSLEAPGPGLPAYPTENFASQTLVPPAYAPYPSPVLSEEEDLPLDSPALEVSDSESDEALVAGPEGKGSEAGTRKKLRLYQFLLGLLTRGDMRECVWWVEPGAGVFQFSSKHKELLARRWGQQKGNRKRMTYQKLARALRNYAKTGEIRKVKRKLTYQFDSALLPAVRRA
# Summary of the method: as §1
# ELK3 = target: T6, ELK3 (Homo sapiens, UniProt P41970 1-407)
# T6 sequence: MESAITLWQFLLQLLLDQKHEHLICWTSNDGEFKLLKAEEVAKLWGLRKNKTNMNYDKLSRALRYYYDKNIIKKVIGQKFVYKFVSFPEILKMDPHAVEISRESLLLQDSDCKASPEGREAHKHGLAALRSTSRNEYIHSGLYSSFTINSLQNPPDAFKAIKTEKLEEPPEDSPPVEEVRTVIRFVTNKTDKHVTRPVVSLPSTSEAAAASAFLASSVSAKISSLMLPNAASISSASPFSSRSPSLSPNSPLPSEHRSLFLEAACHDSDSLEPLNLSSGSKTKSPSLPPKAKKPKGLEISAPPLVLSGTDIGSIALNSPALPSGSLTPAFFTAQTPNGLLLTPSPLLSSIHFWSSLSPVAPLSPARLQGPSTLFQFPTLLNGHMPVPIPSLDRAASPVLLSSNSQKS
# Summary of the method: as §1
Sequence,binding signal (FLI1),binding signal (ELK1),binding signal (GABPA),binding signal (ERG),binding signal (ELF1),binding signal (EHF),binding signal (SPI1),binding signal (SPIB),binding signal (ELK3)
CACTAT,"1.23 fold enrichment (6-mer frequency, TF over GST control)","1.18 fold enrichment (6-mer frequency, TF over GST control)","1.31 fold enrichment (6-mer frequency, TF over GST control)","1.18 fold enrichment (6-mer frequency, TF over GST control)","1.26 fold enrichment (6-mer frequency, TF over GST control)","1.16 fold enrichment (6-mer frequency, TF over GST control)","1.25 fold enrichment (6-mer frequency, TF over GST control)","1.17 fold enrichment (6-mer frequency, TF over GST control)","1.24 fold enrichment (6-mer frequency, TF over GST control)"
TTTCTT,"1.42 fold enrichment (6-mer frequency, TF over GST control)","1.3 fold enrichment (6-mer frequency, TF over GST control)","1.42 fold enrichment (6-mer frequency, TF over GST control)","1.37 fold enrichment (6-mer frequency, TF over GST control)","1.38 fold enrichment (6-mer frequency, TF over GST control)","1.29 fold enrichment (6-mer frequency, TF over GST control)","1.37 fold enrichment (6-mer frequency, TF over GST control)","1.24 fold enrichment (6-mer frequency, TF over GST control)","1.31 fold enrichment (6-mer frequency, TF over GST control)"
TTGACC,"1.4 fold enrichment (6-mer frequency, TF over GST control)","1.44 fold enrichment (6-mer frequency, TF over GST control)","1.56 fold enrichment (6-mer frequency, TF over GST control)","1.49 fold enrichment (6-mer frequency, TF over GST control)","1.43 fold enrichment (6-mer frequency, TF over GST control)","1.46 fold enrichment (6-mer frequency, TF over GST control)","1.34 fold enrichment (6-mer frequency, TF over GST control)","1.46 fold enrichment (6-mer frequency, TF over GST control)","1.54 fold enrichment (6-mer frequency, TF over GST control)"
CAACCT,"1.2 fold enrichment (6-mer frequency, TF over GST control)","1.16 fold enrichment (6-mer frequency, TF over GST control)","1.23 fold enrichment (6-mer frequency, TF over GST control)","1.13 fold enrichment (6-mer frequency, TF over GST control)","1.2 fold enrichment (6-mer frequency, TF over GST control)","1.21 fold enrichment (6-mer frequency, TF over GST control)","1.14 fold enrichment (6-mer frequency, TF over GST control)","1.17 fold enrichment (6-mer frequency, TF over GST control)","1.08 fold enrichment (6-mer frequency, TF over GST control)"
CTCCTG,"1.66 fold enrichment (6-mer frequency, TF over GST control)","1.69 fold enrichment (6-mer frequency, TF over GST control)","1.74 fold enrichment (6-mer frequency, TF over GST control)","1.51 fold enrichment (6-mer frequency, TF over GST control)","1.65 fold enrichment (6-mer frequency, TF over GST control)","1.33 fold enrichment (6-mer frequency, TF over GST control)","1.58 fold enrichment (6-mer frequency, TF over GST control)","1.7 fold enrichment (6-mer frequency, TF over GST control)","1.73 fold enrichment (6-mer frequency, TF over GST control)"
GAACCC,"1.12 fold enrichment (6-mer frequency, TF over GST control)","1.19 fold enrichment (6-mer frequency, TF over GST control)","1.16 fold enrichment (6-mer frequency, TF over GST control)","1.18 fold enrichment (6-mer frequency, TF over GST control)","1.14 fold enrichment (6-mer frequency, TF over GST control)","1.13 fold enrichment (6-mer frequency, TF over GST control)","1.16 fold enrichment (6-mer frequency, TF over GST control)","1.06 fold enrichment (6-mer frequency, TF over GST control)","1.19 fold enrichment (6-mer frequency, TF over GST control)"
CGGCTA,"1.16 fold enrichment (6-mer frequency, TF over GST control)","1.14 fold enrichment (6-mer frequency, TF over GST control)","1.1 fold enrichment (6-mer frequency, TF over GST control)","1.1 fold enrichment (6-mer frequency, TF over GST control)","1.15 fold enrichment (6-mer frequency, TF over GST control)","1.13 fold enrichment (6-mer frequency, TF over GST control)","1.16 fold enrichment (6-mer frequency, TF over GST control)","1.21 fold enrichment (6-mer frequency, TF over GST control)","1.02 fold enrichment (6-mer frequency, TF over GST control)"
ATTACT,"1.3 fold enrichment (6-mer frequency, TF over GST control)","1.12 fold enrichment (6-mer frequency, TF over GST control)","1.29 fold enrichment (6-mer frequency, TF over GST control)","1.22 fold enrichment (6-mer frequency, TF over GST control)","1.28 fold enrichment (6-mer frequency, TF over GST control)","1.27 fold enrichment (6-mer frequency, TF over GST control)","1.28 fold enrichment (6-mer frequency, TF over GST control)","1.33 fold enrichment (6-mer frequency, TF over GST control)","1.24 fold enrichment (6-mer frequency, TF over GST control)"
